Records with an inconclusive call do not appear. A number with no mark means an inactive call. Activity calls are given as the source filed them. Calls follow the shape of the dose curve; as a rule, active = well fitted cell-killing curve with a large enough effect in the repeat runs (not every such curve was filed as active); inconclusive = weak or mixed curves, or effect the other way; inactive = no such curve, though single readings can be large or run the other way.
test: qHTS assay to identify small molecule antagonists of the farnesoid-X-receptor (FXR) signaling pathway - cell viability counter screen (AID 743221); conditions: FXR-bla HEK293T viability, CellTiter-Glo luminescence, 16 h; series mostly up to 62.6 µM; also: nearly all actives have a fitted effect of over 50% in size
Text: National Center for Advancing Translational Sciences [NCATS]
NIH Chemical Genomics Center [NCGC]
U.S. Environmental Protection Agency [EPA]
National Institutes of Environmental Health Sciences [NIEHS]
National Toxicology Program [NTP]
U.S. Food and Drug Administration [FDA]
The farnesoid-X-receptor (FXR), a nuclear hormone receptor, is highly expressed in liver, intestine, kidney and adrenal cortex. Natural ligands of FXR are the bile acids (Cholic acid, Chenodeoxy cholic acid etc). FXR is an important regulator of diverse metabolic pathways, including the bile acid homeostasis, lipid and glucose metabolisms. FXR regulates the expression of target genes by binding either as a monomer or as a heterodimer with the retinoid X receptor (RXR). Numerous studies have reported that FXR exerts protective function during cholestasis, diabetes, liver regeneration, and cancer. To identify compounds that inhibit FXR signaling, GeneBLAzer FXR-UAS-bla HEK 293T cell line (Invitrogen, Carlsbad, CA) containing a beta-lactamase reporter gene under the control of a UAS response element was used to screen the Tox21 10K compound library. The cytotoxicity of the Tox21 compound library against the FXR-bla cell line was tested in parallel by measuring the cell viability using CellTiter-Glo assay in the same wells.
Tox21 Assay Protocol Summary:
FXR-bla cells were dispensed at 5000 cells/5uL/well in 1536-well black wall/clear bottom plates using a Multidrop Combi (Thermo Fisher Scientific, Waltham, MA) dispenser. After the assay plates were incubated at 37 C and 5% CO2 for 5 h, 23 nL of compounds dissolved in DMSO, positive controls or DMSO only was transferred to the assay plate by a Pintool station (Kalypsys, San Diego, CA), followed by addition of 1 uL Chenodeoxycholic acid (50 uM, final concentration in the wells). The assay plates were incubated at 37C for 16 h. After 1 uL of LiveBLAzerTM B/G FRET substrate was added using a Bioraptr Flying Reagent Dispenser (FRD) workstation (Beckman Coulter, Indianapolis, IN), the plates were incubated at room temperature for 2 h, and fluorescence intensity was measured by an Envision plate reader (PerkinElmer, Shelton, CT). For cell viability readout that measures cytotoxicity, 4uL/well of CellTiter-Glo reagent was added into the assay plates using a Bioraptr FRD. After 30 min incubation at room temperature, the luminescence intensity in the plates was measured using a ViewLux plate reader (PerkinElmer).
% is scaled to controls: 0 for no effect and ±100 for the full control effect.

Row | Compound | outcome | activity change, negative = cytotoxicity
1 | CCCCCCCC1CCCC1=O (stereo not given) | inactive | –
2 | CCOC(=O)c1cnc2c(cnn2CC)c1NN=C(C)C | inactive | –
3 | Nc1ccn([C@@H]2O[C@H](CO)[C@@H](O)C2O)c(=O)n1 (stereo not given in full) | inactive | –
4 | CC(C)=CCC/C(C)=C/C#N | inactive | –
5 | CC(C)(C)C(=O)c1ccccc1 | inactive | –
6 | CN1CCC(=C2c3ccccc3CCc3cccnc32)CC1 | inactive | –
7 | Cc1coc2ccccc2c1=O | inactive | –
8 | NC(=O)N[C@@H](CCC(=O)O)C(=O)O | inactive | –
9 | C[N+](C)(CCOc1ccccc1)Cc1cccs1 | inactive | –
10 | O=C(O)c1cc(C(=O)O)cc(C(=O)O)c1 | inactive | –
11 | O=C(c1ccccc1)C1(O)CCCCC1 | inactive | –
12 | CCC(C)(CCCC(C)C)OC(C)=O (stereo not given) | inactive | –
13 | OCCc1ccccn1 | inactive | –
14 | CNC(=O)Nc1ccc(Cl)c(Cl)c1 | inactive | –
15 | CN1[C@@H]2CC[C@H]1CC(OC(=O)C(O)c1ccccc1)C2 (stereo not given in full) | inactive | –
16 | [Ca+2] | inactive | –
17 | c1coc(CNc2ncnc3nc[nH]c23)c1 | inactive | –
18 | O=C(O)CCCC[P+](c1ccccc1)(c1ccccc1)c1ccccc1 | inactive | –
19 | O=C(O)Cc1csc(-c2ccc(Cl)cc2)n1 | inactive | –
20 | Cc1cccc(C)c1NC(=O)CC12CCCN1CCC2 | inactive | –

Row | Compound | outcome | activity change, negative = cytotoxicity
21 | CC(=O)NC(=O)c1ccccc1O | inactive | –
22 | C=CC(=O)OCCCl | inactive | –
23 | C[N+]1(CC2COC(c3ccccc3)(c3ccccc3)O2)CCCCC1 (stereo not given) | inactive | –
24 | NC(=O)Cc1cccc2ccccc12 | inactive | –
25 | CO[Si](C)(OC)c1ccccc1 | inactive | –
26 | COc1cc(-c2ccc(=O)[nH]n2)ccc1OC(F)F | inactive | –
27 | CC(C)NNC(=O)c1ccncc1 | inactive | –
28 | CCN[C@H]1C[C@H](C)S(=O)(=O)c2sc(S(N)(=O)=O)cc21 | inactive | –
29 | O=C(O)CNC(=O)c1ccccc1 | inactive | –
30 | CCOC(=O)COc1cc(-n2ncc(C(F)(F)F)c(C)c2=O)c(F)cc1Cl | inactive | –
31 | Cc1nc2ccc(CN(C)c3ccc(C(=O)N[C@@H](CCC(=O)O)C(=O)O)s3)cc2c(=O)[nH]1 | inactive | –
32 | COc1cc(C)nc(-n2nc(C)cc2OC)n1 | inactive | –
33 | CCN[C@@H]1C[C@H](N)[C@@H](OC2OC(CN)=CCC2N)[C@H](O)[C@H]1O[C@H]1OC[C@](C)(O)[C@H](NC)[C@H]1O (stereo not given in full) | – | 2.76% [at 0.55 µM]
34 | CCCCc1nc(Cl)c(CO)n1Cc1ccc(-c2ccccc2-c2nn[nH]n2)cc1 | inactive | –
35 | CC/C=C\CCOC(C)OCC (stereo not given) | inactive | –
36 | C=CCOCC(O)CO (stereo not given) | inactive | –
37 | CCC1C(=O)OCC1Cc1cncn1C (stereo not given) | inactive | –
38 | C=C[Si](OC(C)=O)(OC(C)=O)OC(C)=O | inactive | –
39 | CC(C)(C)OC(=O)c1cccc(N)c1 | inactive | –
40 | C[N+](C)(C)CCCCCCCCCC[N+](C)(C)C | inactive | –

— PubChem BioAssay (Tox21)
